The full list was thinned out, with hits kept by preference.
Dicer processing: human Dicer pre-microRNA cleavage inhibition; Q9UPY3; cat-ELCCA pre-miR-21 Dicer processing, chemiluminescence; hits give high values; z-score at 25 µM; hit rate 6% among 47,000; in the data active means z-score above about 3, passing the limit was not always enough;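 further: plate controls were vehicle for no effect and no enzyme for full effect; higher signal means more uncleaved substrate so more Dicer inhibition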
Target sequence (Q9UPY3 whole entry, looked up): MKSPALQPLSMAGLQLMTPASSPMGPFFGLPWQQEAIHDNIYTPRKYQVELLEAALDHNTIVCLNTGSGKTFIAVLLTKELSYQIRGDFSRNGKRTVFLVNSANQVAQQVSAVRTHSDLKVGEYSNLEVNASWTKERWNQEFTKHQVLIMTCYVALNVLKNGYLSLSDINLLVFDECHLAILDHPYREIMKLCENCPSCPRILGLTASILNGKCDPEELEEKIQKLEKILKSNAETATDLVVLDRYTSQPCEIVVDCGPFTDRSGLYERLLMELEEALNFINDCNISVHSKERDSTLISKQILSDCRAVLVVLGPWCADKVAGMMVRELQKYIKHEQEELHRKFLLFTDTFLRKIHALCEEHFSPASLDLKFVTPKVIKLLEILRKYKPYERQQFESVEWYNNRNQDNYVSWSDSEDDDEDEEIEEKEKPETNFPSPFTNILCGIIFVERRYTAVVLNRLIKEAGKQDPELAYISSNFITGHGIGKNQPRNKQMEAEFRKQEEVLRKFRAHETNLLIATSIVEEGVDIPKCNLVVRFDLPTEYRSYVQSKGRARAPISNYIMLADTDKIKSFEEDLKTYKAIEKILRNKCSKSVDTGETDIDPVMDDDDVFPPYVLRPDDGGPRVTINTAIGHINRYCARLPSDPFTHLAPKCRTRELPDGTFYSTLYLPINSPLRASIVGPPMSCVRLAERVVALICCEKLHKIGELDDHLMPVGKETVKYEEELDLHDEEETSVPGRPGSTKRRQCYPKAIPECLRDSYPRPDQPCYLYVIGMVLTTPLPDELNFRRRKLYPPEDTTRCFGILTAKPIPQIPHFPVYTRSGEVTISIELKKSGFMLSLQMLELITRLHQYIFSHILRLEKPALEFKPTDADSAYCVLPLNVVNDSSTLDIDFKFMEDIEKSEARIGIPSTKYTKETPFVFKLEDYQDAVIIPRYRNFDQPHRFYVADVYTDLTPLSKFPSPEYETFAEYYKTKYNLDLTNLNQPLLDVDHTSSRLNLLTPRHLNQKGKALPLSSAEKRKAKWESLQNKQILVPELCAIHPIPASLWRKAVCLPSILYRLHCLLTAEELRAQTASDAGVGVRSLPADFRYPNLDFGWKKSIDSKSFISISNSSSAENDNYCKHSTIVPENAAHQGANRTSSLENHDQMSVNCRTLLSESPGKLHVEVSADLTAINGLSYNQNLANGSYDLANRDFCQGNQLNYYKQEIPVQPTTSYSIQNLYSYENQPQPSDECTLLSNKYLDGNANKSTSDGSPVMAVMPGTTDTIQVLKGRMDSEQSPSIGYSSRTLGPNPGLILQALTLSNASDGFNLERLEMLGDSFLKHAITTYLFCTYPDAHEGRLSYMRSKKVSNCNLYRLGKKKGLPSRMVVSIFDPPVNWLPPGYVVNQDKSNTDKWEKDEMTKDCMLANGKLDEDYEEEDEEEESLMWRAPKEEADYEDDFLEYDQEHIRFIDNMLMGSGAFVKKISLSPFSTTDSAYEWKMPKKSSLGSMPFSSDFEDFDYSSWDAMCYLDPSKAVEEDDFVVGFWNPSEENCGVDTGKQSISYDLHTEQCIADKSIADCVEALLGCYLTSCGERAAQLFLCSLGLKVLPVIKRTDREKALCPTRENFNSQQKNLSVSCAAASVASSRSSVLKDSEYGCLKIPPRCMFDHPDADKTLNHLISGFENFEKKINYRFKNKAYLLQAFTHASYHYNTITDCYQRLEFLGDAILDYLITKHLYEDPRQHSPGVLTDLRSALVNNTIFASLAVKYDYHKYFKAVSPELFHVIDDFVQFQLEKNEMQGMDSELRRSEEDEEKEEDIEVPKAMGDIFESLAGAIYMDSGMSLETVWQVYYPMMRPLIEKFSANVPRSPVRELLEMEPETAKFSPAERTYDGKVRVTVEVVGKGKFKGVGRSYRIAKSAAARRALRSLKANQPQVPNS
* hit, by the source's call.

SMILES	Dicer processing
C=CCN1C(=O)C2(/C(=C(/O)c3ccc(C)cc3)C(=O)C(=O)N2CCCOC)c2ccccc21 (centres undefined)	0.49
COc1ccc(Nc2nc(-c3ccccn3)cs2)c(OC)c1	5.3*
CCS(=O)(=O)n1nc(-c2ccc(Cl)cc2)nc1SC	2.7
CC(C)(C)c1ccc(/C(N)=N/OC(=O)CCSc2cccs2)cc1	-2.3
Oc1ccc2ncccc2c1C(Nc1ccccn1)c1ccccc1F (centres undefined)	1.4
COCCN1CN=C(NS(=O)(=O)c2ccc(C)cc2)NC1	0.48
COCCN1CNc2c(c(=O)n(C)c(=O)n2C)C1	3.5*
COc1ccc(C2C3=C(CCCC3=O)NC3=C2C(=O)CCC3)cc1Cl	-0.23
COC(=O)c1ccc(CN2CCN(Cc3ccc(C(=O)OC)o3)CC2)o1	-1.6
O=C(O)c1[nH]c2ccc([N+](=O)[O-])cc2c1-c1ccccc1	0.06
O=C(Nc1csc(C(F)(F)F)c1-c1ccccc1)c1ccco1	4.4*
CSCC(CSC)OC(=O)NC(=O)c1sc(C#N)c(C)c1C	-4.3
COc1cccc(C2C(C#N)=C3N=C(N)c4ccccc4N3C3=C2C(=O)CC(C)(C)C3)c1 (centres undefined)	1.9
Cc1ccc(C2CC(C(F)(F)F)n3nc(C(=O)NCc4c(C)nn(C)c4C)c(Cl)c3N2)cc1 (centres undefined)	-1.2
CCOc1ccc(-c2cc(OC(=O)c3ccccc3F)c3c(C)oc(C)c3c(=O)c2)cc1	0.02
Cn1c2c(c(=O)n(C)c1=O)CN(C1Cc3ccccc3C1)CN2	-2.2
O=c1cc(C(F)(F)F)c2ccc(O)cc2o1	2.9
O=C(Oc1c(Br)cc(C(F)(F)F)cc1[N+](=O)[O-])c1ccccc1Cl	-0.27
COc1ccc(C2N(C)c3ccccc3N2C)cc1OC	0.54
C[C@H](CCC(=O)O)[C@H]1CC[C@H]2[C@@H]3[C@H](O)C[C@@H]4C[C@H](O)CC[C@]4(C)[C@H]3CC[C@]12C	-0.54
Nc1nc(Nc2ccc(F)cc2)sc1C(=O)c1ccccc1	4.2*
O=c1ccc([N+](=O)[O-])ccc1Nc1ccccn1	-0.11
COc1ccc(OCCC(=O)NN)cc1	3.3*
C=CCSC1=C(C#N)C(c2ccc(OC)c(OCc3ccccc3)c2)CC(=O)N1 (centres undefined)	0.38
CC(=O)C(C)(C)OC(=O)NCc1cccs1	-3.2
SMILES	Dicer processing
COc1ccc(-c2nc3n(n2)C(c2ccc(Cl)cc2)C2=C(CC(C)(C)CC2=O)N3)cc1OC (centres undefined)	1
c1ccc2c(c1)nc(-c1cscn1)n2CCCCc1nn[nH]n1	-1.1
Oc1ccc2ccccc2c1CN1CCc2ccccc2C1	3.6*
O=C(NCc1ccc(Cl)cc1)c1nn2c(C(F)(F)F)cc(-c3ccco3)nc2c1Cl	4.2*
COc1ccc(C(=O)c2ccccc2O)c(O)c1	6.3
c1nc(N2CCCC2)c2c3c(sc2n1)CCCC3	-0.19
COc1cccc(C(=O)/C=c2\[nH]c(=O)/c(=C\c3ccccc3)s2)c1	0.93
COc1cc(S(C)=O)ccc1-c1nc2ncccc2[nH]1 (centres undefined)	0.2
FC(F)(F)c1cc(-c2ccncc2)nc2c(-c3ccc(Cl)cc3)cnn12	-1.6
Cc1c(S(=O)(=O)NC2CCCCNC2=O)sc2ccc(Cl)cc12 (centres undefined)	1.3
CCOc1cc(C2Nc3ccc4ncccc4c3C3=C2C(=O)CC(C)(C)C3)ccc1O (centres undefined)	-0.14
Cc1cc(C)c2oc(-c3cccc(N)c3)nc2c1	1.9
O=C(c1ccco1)c1cn(CCOc2ccc(Cl)cc2)c2ccccc12	-0.39
Clc1ccccc1N/N=C/Cc1nnnn1-c1ccccc1	0.48
Oc1ccccc1/C=N/C(/N=C/c1ccccc1O)c1ccccc1O	0.33
CSc1nc(-c2ccccc2)nc(Sc2cccc(C(F)(F)F)c2)c1C#N	26*
O=c1n(-c2ccccc2)c(=O)n2n1C1c3ccccc3C2c2ccccc21	1.7
O=S(=O)(Nc1ccc2c(c1)OCCO2)c1cc(S(=O)(=O)c2ccccc2)cs1	2.4
CCOC(=O)c1nnn2c1nc(N1CCN(C)CC1)c1ccccc12	-0.68
O=C1CC(c2ccccc2Cl)Cc2nc(NCCc3ccccc3)ncc21 (centres undefined)	-0.73
Cc1nnc(SCC2=NN(c3nc4ccccc4[nH]3)C(=O)C2)s1	3.2*
CCOC(=O)N1CCN(c2ncc3c(n2)CC(c2ccc(OC)c(OC)c2)CC3=O)CC1 (centres undefined)	3.5*
C[N+]1(C)CCCC(OC(=O)C(O)(c2ccccc2)c2ccccc2)C1 (centres undefined)	0.15
CN(C)c1cc(N2CCCC2)c(F)cc1[N+](=O)[O-]	1.6
O=C(C1=C(O)C(=O)N(Cc2cccnc2)C1c1cccc(Oc2ccccc2)c1)c1cccs1 (centres undefined)	-1.5
SMILES	Dicer processing
COC(CNC(=S)NNC(=O)Nc1ccccc1)OC	1.4
CCCCn1c(CCC(=O)O)ccc1-c1ccc(C)cc1	-1.6
Cn1c(/C=C/c2ccc(Cl)cc2)c([N+](=O)[O-])c(=O)n(C)c1=O	0.43
COc1cccc2c1OC(c1cccs1)N1N=C(c3ccccc3O)CC21 (centres undefined)	1.3
COc1ccc(/C=C/c2nn3c(-c4ccccc4Cl)nnc3s2)cc1	2.3
CCOc1ccc2[nH]c(C3C(=O)c4ccccc4C3=O)cc(=O)c2c1	-0.57
FC(F)(F)c1c(-c2nnnn2-c2ccccc2)cnn1-c1ccccc1Cl	-1.1
CSC1=NC=C(C#N)C2=NC(c3ccc(N(C)C)cc3)NN12 (centres undefined)	0.17
COc1ccc(-c2csc(NCCc3ccc(OC)c(OC)c3)n2)cc1	-0.02
c1cc2c3c(cccc3c1)-c1nc3ccccc3nc1-2	-0.43
Cc1cc(=O)[nH]c(SCC(=O)C(C)(C)C)n1	0.9
COC(=O)c1cc(N2C(=O)C3C4C=CC(CC4)C3C2=O)ccc1Cl (centres undefined)	0.58
O=C(c1nn2c(c1Cl)NC(c1ccc(Br)cc1)CC2C(F)(F)F)N1CCCCC1 (centres undefined)	-1.3
Cn1c(/C=C/c2ccccc2)nc2ccccc21	3.7*
CCc1nnc2sc(-c3cc(C)nc4ccccc34)nn12	-1.1
CC(C)(C)CC(C)(C)NC(=O)c1ccccc1Cl	-0.89
CCOc1ccc2nc(Nc3ncc4c(n3)CC(c3cccs3)CC4=O)nc(C)c2c1 (centres undefined)	0.78
CCn1cc(C(=O)N/N=C/c2ccccc2Cl)c(=O)c2cc(C(F)(F)F)ccc21	-1.5
Cc1ccc(C2/C(=C(\O)c3ccc(Cl)cc3)C(=O)C(=O)N2CCN2CCOCC2)o1 (centres undefined)	0.61
Cc1ccc2cccc(OC(=O)c3cccnc3Oc3ccccc3)c2n1	-0.49
Cn1c(=O)c(C2=NN(C(=O)c3ccco3)C(c3ccco3)C2)c(-c2ccccc2)c2cc(Cl)ccc21 (centres undefined)	0.39
C=CCn1c(NCc2ccccc2O)nc2ccccc21	0.92
CSc1ccc([N+](=O)[O-])cc1C(=O)/C=C/N(C)C	6.2*
O=C(O)C1=C(C(=O)Nc2ccccc2)SCCS1	-0.77
COc1ccc(OC)c(S(=O)(=O)N2CCN(C)CC2)c1	-1.2
SMILES	Dicer processing
CC(C)c1ccc(C2C(C(=O)c3ccco3)=C(O)C(=O)N2CCCN2CCOCC2)cc1 (centres undefined)	-0.83
Cc1cc(S(=O)(=O)NCC2CC2)c(Cl)cc1Cl	-3.1
COC(=O)C1=C(C(=O)OC)SC(=C2C(=S)C(C)(C)Nc3ccccc32)S1	-0.14
c1ccc2sc(NC3=NCN(Cc4ccc5c(c4)OCO5)CN3)nc2c1	2.8
CCN(CC)C1=C(C(=O)c2ccccc2)N(CC(N)=O)S(=O)(=O)c2ccccc21	3.1*
CC(C)N(Cc1ccccc1)C(=O)Nc1ccc(C(F)(F)F)cc1	-1.2
COC(=O)Oc1ccc2c(=O)c(-c3ccccc3Cl)coc2c1	-1.1
CC(NS(=O)(=O)c1ccc(N)cc1)C(=O)O (centres undefined)	-0.74

From PubChem
